{
  "source": "PubChem BioAssay",
  "note": "The source made the active and inactive calls. No rule for the calls is given here.",
  "data": [
    {"biological_target": "Pantothenate synthetase (Mycobacterium tuberculosis (strain ATCC 25618 / H37Rv)) (UniProt P9WIL5)", "sequence (P9WIL5 whole entry, looked up)": "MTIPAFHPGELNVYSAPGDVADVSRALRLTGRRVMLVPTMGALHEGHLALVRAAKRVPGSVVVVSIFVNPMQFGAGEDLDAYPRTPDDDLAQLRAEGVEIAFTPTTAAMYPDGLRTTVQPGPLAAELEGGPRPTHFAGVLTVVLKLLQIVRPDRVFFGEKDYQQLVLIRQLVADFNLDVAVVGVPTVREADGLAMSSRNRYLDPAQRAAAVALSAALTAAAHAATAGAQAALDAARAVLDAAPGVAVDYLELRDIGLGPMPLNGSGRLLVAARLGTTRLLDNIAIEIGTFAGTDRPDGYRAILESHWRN", "assay": "Coupled enzyme confirmation of inhibitors against recombinant Mtb PanC (AID 375);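 also: 0% = full reaction with vehicle and 100% = no enzyme background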", "details": "coupled enzyme assay; at 10 µM, stronger effect = higher value", "values": [
      {"smiles": "Cc1noc(/C=C/N(C)C)c1S(=O)(=O)N1CCCC(C(=O)NCCC2=CCCCC2)C1", "note": "(stereo not drawn)", "inhibition": "0% (inactive)"},
      {"smiles": "OCCn1c(CSc2nnc(-c3ccco3)n2-c2ccccc2)nc2ccc(Cl)cc21", "inhibition": "2% (inactive)"},
      {"smiles": "CCC(C)(C)NC(=O)CN(C(=O)c1snc(C(N)=O)c1N)c1ccc2c(c1)OCO2", "inhibition": "11% (inactive)"},
      {"smiles": "Cc1cc(C)cc(OCCCC(=O)O)c1", "inhibition": "4% (inactive)"},
      {"smiles": "COCCNc1oc(-c2ccc(C)cc2)nc1C#N", "inhibition": "0% (inactive)"},
      {"smiles": "Cn1cccc1C(=O)NC(=O)CSc1nnc(C2CC2)n1-c1ccccc1", "inhibition": "0% (inactive)"},
      {"smiles": "Cc1c2c(nc3nc4ccccc4n13)CC(C)(C)CC2=O", "inhibition": "8% (inactive)"},
      {"smiles": "COc1ccc(NC(=O)CSc2ccccn2)cc1OC", "inhibition": "0% (inactive)"},
      {"smiles": "Cc1cc(=O)oc(C)c1C(=O)O", "inhibition": "0% (inactive)"},
      {"smiles": "Cc1cc(-c2ccccc2)nnc1NCCN1CCOCC1", "inhibition": "0% (inactive)"},
      {"smiles": "CC(=O)N1CCc2cc(S(=O)(=O)CCC(=O)N3CCN(C(=O)c4ccco4)CC3)ccc21", "inhibition": "6% (inactive)"},
      {"smiles": "CCOc1ccccc1C(=O)NCC(=O)OCC(=O)N1C(C)CCCC1C", "note": "(stereo not drawn)", "inhibition": "7% (inactive)"},
      {"smiles": "Cc1ccc(OC(=O)NC2CCS(=O)(=O)C2)cc1C", "note": "(stereo not drawn)", "inhibition": "0% (inactive)"},
      {"smiles": "Cn1c(SCC(N)=O)nnc1C1CCN(C(=O)NCc2ccccc2)CC1", "inhibition": "0% (inactive)"},
      {"smiles": "Cn1c(=O)c2c(nc3sccn32)n(C)c1=O", "inhibition": "0% (inactive)"},
      {"smiles": "CCC(=O)Nc1c2c(nn1-c1ccccc1C)CSC2", "inhibition": "6% (inactive)"},
      {"smiles": "CCOC(=O)C1=C(CSc2nc(C)cc(C)c2C#N)OC(N)=C(C#N)C1c1cccs1", "note": "(stereo not drawn)", "inhibition": "2% (inactive)"},
      {"smiles": "CCOC(=O)N1CCN(C(=O)Nc2ccc(Cl)cc2)CC1", "inhibition": "0% (inactive)"},
      {"smiles": "COc1ccc(OCc2cccc(C(=O)O)c2)cc1", "inhibition": "0% (inactive)"},
      {"smiles": "Cc1cc(NC(=O)Cc2c(F)cccc2Cl)no1", "inhibition": "10% (inactive)"},
      {"smiles": "O=C(COc1ccc(S(=O)(=O)NC2CCCCC2)cc1Cl)NCC1CCCO1", "note": "(stereo not drawn)", "inhibition": "0% (inactive)"},
      {"smiles": "CCOC(=O)C1CCN(C(=O)c2c(-c3c(Cl)cccc3Cl)noc2C)CC1", "inhibition": "0% (inactive)"},
      {"smiles": "COC(=O)CSc1nc2nc(C)cc(C)n2n1", "inhibition": "7% (inactive)"}
    ]}
  ]
}
